Records with an inconclusive call do not appear. Activity calls are given as the source filed them. The call rests on the fitted dose curve; in most records, active means well fitted curve in the direction sought with a large enough effect; inconclusive means small, poorly fitted or top-dose-only effect, or another doubt; inactive means no such curve, though single readings can be large or run the other way.

The results in this text go back to PubChem BioAssay (NCATS).

Chain of Thioredoxin reductase 1, cytoplasmic (Rattus norvegicus) (O89049 whole entry, looked up): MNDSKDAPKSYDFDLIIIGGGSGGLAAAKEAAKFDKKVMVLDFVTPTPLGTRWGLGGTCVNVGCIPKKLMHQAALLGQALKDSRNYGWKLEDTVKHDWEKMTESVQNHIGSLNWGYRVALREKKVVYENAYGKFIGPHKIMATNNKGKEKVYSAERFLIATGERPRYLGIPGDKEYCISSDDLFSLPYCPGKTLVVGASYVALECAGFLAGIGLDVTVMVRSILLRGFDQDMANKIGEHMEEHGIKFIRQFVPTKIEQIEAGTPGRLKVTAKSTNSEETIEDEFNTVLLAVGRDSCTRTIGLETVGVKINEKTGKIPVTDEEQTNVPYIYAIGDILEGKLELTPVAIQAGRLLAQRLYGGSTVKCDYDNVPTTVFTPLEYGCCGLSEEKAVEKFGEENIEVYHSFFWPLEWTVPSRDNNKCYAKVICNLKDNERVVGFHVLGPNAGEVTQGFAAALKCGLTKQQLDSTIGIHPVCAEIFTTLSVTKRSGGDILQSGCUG

In this assay the target is Thioredoxin reductase 1, cytoplasmic (Rattus norvegicus) (UniProt O89049). Kind of assay: qHTS Assay for Substrates of Mammalian Selenoprotein Thioredoxin Reductase 1 (TrxR1) (AID 488772).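 Further: a drop in NADPH fluorescence below the no-compound background marks a TrxR1 substrate.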 The following applies: purified TrxR1, NADPH consumption substrate assay; series mostly up to 57.1 µM. The text has this:
The selenoprotein thioredoxin reductase (TrxR; EC 1.8.1.9) is a FAD containing homodimeric pyridine nucleotide-disulfide oxidoreductase with many cellular roles. Together with NADPH and its prime substrate thioredoxin (Trx), the enzyme forms the core of the Trx system. The mammalian Trx system exerts a wide spectrum of functions including redox regulation, antioxidant defense, regulation of transcription factors as well as support of cell growth and replication. Many of these functions involve the reduction of Trx, which may subsequently reduce a number of different substrates including ribonucleotide reductase, peroxiredoxins or NFkB. Mammalian TrxR itself also has a broad substrate specificity, reducing both protein and non-protein substrates, including low molecular weight compounds such as dehydroascorbate, lipoic acid, ubiquinone, and juglone. In addition, several drugs in clinical use for anticancer treatment are indeed known to target TrxR1.
This BioAssay is a validation of an NADPH fluorescence-based, dual-purpose qHTS rTrxR1 assay designed to find potential inhibitors and substrates of rTrxR1. For this particular BioAssay, actives are potential substrates. See related BioAssay for inhibitors data deposition.
Assay protocol: 2 uL of reagents (buffer in column 4 as negative control and 90 nM rTrxR1 in columns 1-3 and 5-48) were dispensed into Greiner black solid-bottom 1,536-well assay plates, followed by 1 uL of NADPH (400 uM final concentration) to each well. The plates were centrifuged at 1000 rpm for 15 seconds and subsequently incubated for 5 min at room temperature (~22 deg C) to allow for rTrxR1 reduction. Compounds (23 nL) were then transferred via Kalypsys pin tool equipped with 1536-pin array (10 nL slotted pins, V&P Scientific, San Diego, CA). In addition, a duplicate 2-fold serial dilution of the control compounds auranofin, a known gold-based TrxR1 inhibitor, and juglone (5-hydroxy-1,4-naphthoquinone), a natural TrxR1 substrate, were pin-transferred to columns 2 and 3, respectively. After incubation for 15 min at room temperature (~22 deg C), 1 uL of selenite (400 uM final concentration) were dispensed to each well. The plate was immediately transferred to a ViewLux high-throughput CCD imager (PerkinElmer), wherein kinetic measurements of NADPH fluorescence (Ex 340 nm, Em 450 nm) were acquired (8 minute kinetic read, see Table 1). Read 1 was utilized to assess the capacity of a compound to serve as an rTrxR1 substrate, i.e. a decrease in NADPH fluorescence compared to the no-compound background is an indication of a substrate behavior for that particular compound. For inhibitory activity of a compound, delta values, computed as the difference in fluorescence intensity between the first and last reads of an 8-minute time kinetic window, were used. All reagents were diluted in an assay buffer consisting of 50 mM Tris-HCl, pH 7.5, 2 mM EDTA, and 0.01% Tween-20.
Throughout the screen, reagent bottle and all liquid lines were made light-tight to minimize reagent degradation. All screening operations were performed on a fully integrated robotic system (Kalypsys, San Diego, CA) containing one RX-130 and two RX-90 anthropomorphic robotic arms (Staubli, Duncan, SC). Library plates were screened starting from the lowest and proceeding to the highest concentration, and a 'double-pinning' step of the highest concentration was required to access higher concentrations of compounds. Vehicle-only plates, with DMSO being pin-transferred to the columns 5-48, were inserted uniformly at the beginning and the end of each library in order to monitor and record any shifts in the background, which can be affected by reagent dispensers or loss in enzyme activity over time. Screening data were corrected, normalized, and concentration-effect relationships were derived by using publicly-available curve fitting algorithms developed in-house (http://ncgc.nih.gov/pub/openhts).
Turning to `Clc1ccc2c(c1)N=C(N1CCNCC1)c1ccccc1N2`, the call was inactive.
The entry for `Nc1ncnc2n[nH]c(Nc3ccc(F)cc3)c12` is “inactive”.
The entry for `C[N+](C)(C)CCO` is “inactive”; for `Cn1cnc2c(NCc3ccccc3)nc(NCCO)nc21` it is “inactive”; for `CCN(CC)CCNC(=O)c1ccc(NS(C)(=O)=O)cc1` it is “inactive”.
The entry for `COc1cccc2c1[C@@H]1CN(CCCCn3c(=O)[nH]c4c(sc5ncc(-c6ccccc6)nc54)c3=O)C[C@@H]1CO2` is “inactive”.
With `COc1ccccc1N1CCN(CCN2C(=O)CC3(CCCC3)CC2=O)CC1`, the compound was classed as inactive.
The entry for `N[C@@H](Cn1ccc(=O)c(O)c1)C(=O)O` is “inactive”; for `CN(C)c1cc2c(Nc3ccc4c(cnn4Cc4ccccc4)c3)ncnc2cn1` it is “inactive”.
On to `Brc1ccc([C@H]2CN3CCSC3=N2)cc1`, for which the outcome was inactive.
Turning to `O=C1NC(=O)/C(=C/c2ccc3c(c2)OC(F)(F)O3)S1`, the result was inactive.
Turning to `NC(N)=NCCCCN=C(N)N`, the compound was classed as inactive.
The entry for `Cc1nn(-c2ccccc2)c(C)c1/C=N/N1CCN(Cc2ccccc2)CC1` is “inactive”; for `O=[N+]([O-])c1ccc(-c2nc(-c3ccc(F)cc3)c(-c3ccncc3)[nH]2)cc1` it is “inactive”.
In the case of `O=C1NC(c2cccc([N+](=O)[O-])c2)=CCN1c1ccccc1O`, the outcome was inactive.
The entry for `CC(C)N(CCC(=O)c1ccc2ccccc2c1)Cc1ccccc1` is “inactive”.
